# Bioassay records as filed in PubChem.
# This excerpt belongs to a sample that is enriched for hits.
# RXFP1 antagonist – qHTS Assay for Antagonists of the Relaxin Receptor RXFP1; actives 0.59% (n = 350,000); HEK293-RXFP1, relaxin-stimulated cAMP HTRF, 30 min; active compounds read low; Relaxin receptor 1 (Homo sapiens), Q9HBX9; activity change, negative = inhibition, % at 57.5 µM;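 active means activity change of -60% or lower, but not beyond a set lower limit; inconclusive means change between -60% and -40%, or beyond the set limit; inactive means change above -40%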; further: on the % scale 0 is the no-effect control and ±100 the full control effect
# RXFP1 agonist – qHTS Assay for Agonists of the Relaxin Receptor RXFP1. Relaxin receptor 1 (Homo sapiens), Q9HBX9. HEK293T-RXFP1 cAMP TR-FRET, 30 min; response scale: percent of porcine relaxin response, buffer zero. Potency, µM (highest dose often 57.5 µM), for inactives: top-dose activation, usual class: activators. actives 0.3% (n = 370,000). AID 2676, 2010; further: potency means the concentration at half of the fitted maximal effect; on the % scale 0 is the no-effect control and ±100 the full control effect; nearly all actives have a fitted effect of over 60% in size
#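 HEK293T cells stably expressing RXFP1 were pretreated with the PDE4 inhibitor Ro 20174, exposed to compounds for 30 min at 37C, lysed, and cAMP was read by TR-FRET. Data normalized to buffer (basal) and 29 nM porcine relaxin (100%).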
# PTHR1 ag – qHTS for PTHR1 Agonists: Primary Screen. Parathyroid hormone/parathyroid hormone-related peptide receptor (Homo sapiens), Q03431. HEK293 GP2 PTHR1 cells, GloSensor cAMP luminescence, 1 h. Potency, µM (titrated, usually from 115 µM), for inactives: at the top dose activation, usual class: activators. actives 0.075% (n = 410,000); further: potency means the concentration at half of the fitted maximal effect; nearly all actives have a fitted effect of over 55% in size
# Target sequence (Q03431 whole entry, looked up): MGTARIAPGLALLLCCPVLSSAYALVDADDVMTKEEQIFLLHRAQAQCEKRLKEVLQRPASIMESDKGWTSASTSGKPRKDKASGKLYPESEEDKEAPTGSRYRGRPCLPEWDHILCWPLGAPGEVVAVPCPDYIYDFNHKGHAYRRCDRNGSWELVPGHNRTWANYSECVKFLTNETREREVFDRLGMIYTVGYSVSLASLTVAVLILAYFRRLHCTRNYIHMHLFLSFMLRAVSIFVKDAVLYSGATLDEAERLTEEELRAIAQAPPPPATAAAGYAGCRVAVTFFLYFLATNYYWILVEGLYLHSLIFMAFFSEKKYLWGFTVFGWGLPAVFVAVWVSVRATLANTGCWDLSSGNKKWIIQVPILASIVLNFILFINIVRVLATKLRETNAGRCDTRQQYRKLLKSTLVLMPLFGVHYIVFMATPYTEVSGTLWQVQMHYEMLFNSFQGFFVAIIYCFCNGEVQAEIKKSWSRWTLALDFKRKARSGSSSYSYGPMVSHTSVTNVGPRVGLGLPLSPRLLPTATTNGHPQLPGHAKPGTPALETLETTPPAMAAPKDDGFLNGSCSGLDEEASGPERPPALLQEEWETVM
#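 HEK-293-derived GP2 cells expressing PTHR1 and a GloSensor cAMP reporter, 3,000/well, plated overnight, given luciferin plus IBMX (each 0.5 mM as added) for 1 h at 37 °C, then compound for 1 h at 37 °C. Luminescence was read after 15 min at room temperature.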
# TSHR antag – Antagonists of the Thyroid Stimulating Hormone Receptor: HTS campaign. TSHR-expressing cells, TSH-stimulated cAMP HTRF, 2 h; active compounds read low. AID 504810, 2011. activity change, negative = inhibition, % at 11.5 µM. Thyrotropin receptor (Homo sapiens), P16473. actives 0.2% (n = 330,000);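 active means activity change below a set negative limit, meaning inhibition stronger than a set level, cut at about -70% in these data; inconclusive means activity change between two set negative limits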; further: on the % scale 0 is the no-effect control and ±100 the full control effect
#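 Freshly harvested TSHR cells receive pin-tooled compound, then EC80 TSH at 4nM final. After 2 hours at 37 deg C, antibody in lysis buffer and cAMP-d2 are added; 30 minutes at ambient temperature precede the HTRF read.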
# NPSR antag – qHTS Assay for Antagonists of the Neuropeptide S Receptor: cAMP Signal Transduction; AID 1461, 2008; Potency, µM (top dose mostly 38.3 µM), inactives show at the highest dose activity change, negative = inhibition, hits mostly inhibitors; Q6W5P4; CHO-NPSR cells, cAMP TR-FRET, antagonist mode; actives 1% (n = 220,000); further: potency means the concentration at half of the fitted maximal effect; on the % scale 0 is the no-effect control and ±100 the full control effect; nearly all actives have a fitted effect of over 50% in size
# HEK293 tox – qHTS of GLP-1 Receptor Inverse Agonists: Cytotox Screen. AID 624418, 2012. Potency, µM (titrated, usually from 38.3 µM), inactives show at the top dose activity change, negative = inhibition, hits mostly inhibitors. actives 0.13% (n = 410,000). HEK293 cAMP-luciferase reporter cells, luminescence, 24 h;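 further: loss of luciferase light is scored as toxicity; potency means the concentration at half of the fitted maximal effect; on the % scale 0 is the no-effect control and ±100 the full control effect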
#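 Compound-treated cells are incubated 24 hr at 37 deg C under 5% CO2 after a 12 hour attachment period, then luciferase detection reagent is added and luminescence is measured following 12 min at room temperature; lowered signal indicates toxicity.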
# Starred values were filed as active, the others as inactive; i = inactive; u = inconclusive; x = no result given; [ ] = dose if it differs, or a comment. Unless noted, the call rests on the fitted dose curve; in most records, active means well fitted curve in the direction sought with a large enough effect; inconclusive means small, poorly fitted or top-dose-only effect, or another doubt; inactive means no such curve, though single readings can be large; an effect the other way counts as inactive or inconclusive.
SMILES,RXFP1 antagonist,RXFP1 agonist,PTHR1 ag,TSHR antag,NPSR antag,HEK293 tox
Cc1cc(Cn2nnc3ccccc32)c(O)c(C(C)(C)C)c1,x,0%,-69%,-45,x,9%
CCN1CCN(CCCNC(=O)c2ccc3c(c2)N(Cc2ccccc2)CCS3)CC1,-29,28%,-7%,-27,x,u
Cc1cc(C)c(S(=O)(=O)NCC(c2cccs2)S(=O)(=O)c2ccccc2)c(C)c1 (stereo not drawn),-16,-1%,-20%,x,x,-14%
O=C(CCNS(=O)(=O)c1ccc(Cl)cc1)N1CCN(c2ccccn2)CC1,-5,2%,i,2,x,1%
Cc1ccc(C)c(NC(=O)Cn2nnc(C(=O)NCCc3ccccc3)c2N)c1,11,-1%,-21%,x,x,16%
COc1ccccc1-n1cc(C(=O)N2CCCC(CO)(Cc3ccccc3C)C2)cn1 (stereo not drawn),u,-1%,-14%,-8,36%,10%
Cc1nc2ccccn2c1C(=O)NNC(=S)Nc1ccccc1,-89*,6%,i,-1,-5%,0%
COc1ccc2c(c1)c(CC(=O)NCc1cc([N+](=O)[O-])ccc1O)c(C)n2C(=O)c1ccc(Cl)cc1,-84*,5%,-34%,u,x,u
CCCCCCSc1ccc(-c2nc3ccc(Cl)cn3c2NCCCC)cc1OC,x,x,-14%,-83*,x,41%
O=C(Nc1ncc(S(=O)(=O)c2ccc([N+](=O)[O-])cc2)s1)c1cccc2ccccc12,-6,1%,-23%,-82*,-29%,-23%
COc1ccc(C(=O)Nc2nc3ccccc3[nH]2)cc1,-78*,0%,-32%,-1,x,u
CCN(c1ccc(Cl)cc1)S(=O)(=O)c1nnc(NC(=O)C2CCCCC2)s1,-9,3%,i,x,x,-6%
COc1cc(OC)cc(C(=O)NCCNc2nc3cc(C)cc(C)c3cc2C#N)c1,7,5%,i,-7,x,37%
O=[N+]([O-])c1cccc(CSc2nnc3ccccn23)c1,3,25µM*,-12%,12,11%,-3%
N#C/C(N=Nc1ccccc1O)=N\Nc1ccccc1O,x,-6%,-41%,u,x,10µM*
COc1cccc(NC(=O)CCc2nc(-c3ccccc3F)no2)c1,-4,-2%,i,-2,2%[46.1 µM],1%
CC1(C)CC(=O)C(C(c2ccc(F)cc2)C2C(=O)CC(C)(C)CC2=O)C(=O)C1,-8,1%,i,0,13%,-3%
COc1ccc(N2CC(NC(=O)COc3ccc(F)cc3)CC2=O)cc1OC (stereo not drawn),7,-1%,1%,x,x,1%
CCn1c(=S)[nH]c2c(c1=O)C(C)(C)Cc1ccccc1-2,14,16µM*,-37%,-8,u,-25%
COc1cc(S(=O)(=O)n2cnc(C)c2)ccc1Br,9,1%,-12%,-3,5%,-5%
CCOC(=O)c1sc(=NC(=O)c2ccc(S(=O)(=O)N(C)c3ccccc3)cc2)n(C)c1C,3,4µM*,-30%,-5,3.2µM*,19%
O=C1c2cccnc2C(=O)N1Cc1ccc(S(=O)(=O)N2CCN(c3ccc(Cl)cc3)CC2)cc1,9,-2%,i,-135*,x,0%
COc1ccc2[nH]c(=O)c(CN(Cc3ccco3)C(c3nnnn3Cc3ccccc3)C(C)C)cc2c1 (stereo not drawn),-1,8%,-7%,6,u,5%
CC(C)(C)c1ccc(C(=O)NCC(c2cccnc2)N2CCc3ccccc3C2)cc1 (stereo not drawn),-77*,-2%,-38%,x,x,-22%
Cc1ccc(OCc2cc(C(=O)NC3CCCCC3)no2)cn1,-4,0%,-47%,-109*,x,1%
SMILES,RXFP1 antagonist,RXFP1 agonist,PTHR1 ag,TSHR antag,NPSR antag,HEK293 tox
COc1cccc(C=NNc2nc3ccccc3s2)c1OC,-27,x,-19%,x,x,-11%
O=C(CSc1cccc[n+]1[O-])c1cc(Cl)ccc1Cl,-11,4%,i,-1,-56%,0.89µM*
O=[N+]([O-])c1ccc(N/N=C/c2ccc(O)c(O)c2O)c(S(=O)(=O)N2CCOCC2)c1,-85*,1%,i,6,-35%,-10%
Cc1c(CCOC(=O)CC23CC4CC(CC(C)(C4)C2)C3)sc[n+]1CC(=O)c1ccccc1,x,2%,-57%,3,u,u
O=C(N=Nc1c(O)[nH]c2ccc(Br)cc12)c1ccccc1-n1cccc1,23,7%,-17%[57.5 µM],15,13µM*,-9%
CCOC(=O)C1(Cc2cccc(OC)c2)CCN(Cc2cccc3c2OCO3)CC1,-95*,1%,-15%,3,24%,-3%
CC(C(=O)O)c1ccc(/C=C2\CCCCC2=O)cc1 (stereo not drawn),-26,x,x,x,x,x
Cc1ccc(NC(=O)COC(=O)Cc2cccs2)c(Br)c1,-3,0%,i,11,x,0%
CCN1CCN(c2nc3c(C)cccn3c(=O)c2/C=C(\C#N)C(=O)NCCOC)CC1,6,25µM*,-1%,2,x,77%
Cc1cc(C)c(NC(=O)COC(=O)Cc2cccs2)c(C)c1,-109*,0%,i,8,x,-4%
CCOC(=O)C1=C(O)/C(=C/c2cccc(OC)c2O)N=C1C,-63*,-1%,-4%,-14,-38%,u
CN(Cc1cc(Cl)cc(Cl)c1)CC(C(=O)c1ccccc1)c1ccccc1 (stereo not drawn),-9,x,-50%,x,x,u
CN(C)S(=O)(=O)c1cccc(NC(=S)N/N=C/c2cccc(O)c2)c1,-18,1%,i,-11,9%,u
C[C@]12C=CC(=O)C=C1[C@@H](F)C[C@@H]1[C@@H]2[C@@H](O)C[C@@]2(C)[C@H]1CC[C@]2(O)C(=O)CO,0,x,x,x,x,x
COc1ccc(OCc2n(CC(=O)OC3CC(C)CCC3C(C)C)c3ccccc3[n+]2C)cc1 (stereo not drawn),u,2%,-18%,22,10µM*,u
C=CCNC(=O)NC(=O)COC(=O)c1nc2nccc(C)n2n1,4,16µM*,i,4,9%,-2%
COc1cc2c(cc1OC)C(COc1ccc3c(C)cc(=O)oc3c1)N(C(=O)Cc1ccccc1)CC2 (stereo not drawn),-6,35µM*,-21%,x,x,1%
CCOc1ccccc1N1CCN(C(=O)CCCN2C(=O)c3cccc4cccc(c34)C2=O)CC1,12,1%,i,-81*,u,-22%
COc1ccc(-c2cc(OC(=O)c3ccccc3C)c3c(C)oc(C)c3c(=O)c2)cc1,-16,0%,-17%,x,x,-19%
O=c1c2ccccc2nc(COc2ccccc2)n1/N=C/c1ccc(O)cc1O,-71*,5%,i,-9,-48%,11%
CCOC(=O)[C@]12CCCC=C1N(Cc1ccc3c(c1)OCO3)C(=O)[C@H](CC(=O)NCC1CCCCC1)C2,x,x,-59%,x,x,0%
CC1CC(=O)NN=C1c1ccc(NCC(C)(C)NCC(O)COc2cc(Cl)ccc2C#N)cc1 (stereo not drawn),13,x,x,x,x,x
Cc1ccc(C)c(N(C(=O)c2snc(C(N)=O)c2N)C(C(=O)NCC2CCCO2)c2cccs2)c1 (stereo not drawn),u,3%,i,-24,-39%,-6%
